# Data published in PubChem BioAssay (Tox21).
# Values without a mark were called inactive. Inconclusive results are not listed. A call without a number means that no potency is given here. Active and inactive are the calls of the source. Unless noted, the call rests on the fitted dose curve; in most records, active means well fitted curve in the direction sought with a large enough effect in the repeat runs; inconclusive means weak or mixed curves; inactive means no such curve, though single readings can be large; an effect the other way counts as inactive or inconclusive.
# Assays:
# [1] = target: Thyrotropin-releasing hormone receptor (Homo sapiens) (UniProt P34981); experiment: qHTS assay to identify small molecule agonists of the thyrotropin-releasing hormone receptor (TRHR) signaling pathway (AID 1346891; calls by dose curve; further: series mostly up to about 58 µM)
# How it was run: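 TRHR-expressing HEK293 cells were plated 18 h at 37 °C/5% CO2, loaded with calcium dye 2 h at 37 °C, then given compound in DMSO; fluorescence was read kinetically for 3 min at 1 s intervals.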
# [2] = Human pregnane X receptor (PXR) small molecule agonists, qHTS cell viability counter screen (AID 1346977); further: nearly all actives have a fitted effect of over 50% in size; further: potency means the concentration at half of the fitted maximal effect
# How it was run: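 PXR-Luc HepG2 cells in medium with 5% charcoal-stripped FBS were pre-incubated 5hr, then exposed to compounds for 24hr at 37C. Viability was read in the same wells by CellTiter-Fluor fluorescence, reagent added after 23hr with a 1hr incubation.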
# [3] = Caspase-3/7 induction in HepG2 cells by small molecules, qHTS assay (AID 1346978); further: nearly all actives have a fitted effect of over 15% in size
# How it was run: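 Wild-type HepG2 cells (2,000/well) were settled 5 h at 37 C, 5% CO2, then exposed to compounds in DMSO for 17 h. Caspase-3/7 activity was read by luminescence 30 min after adding Caspase-Glo 3/7 reagent at room temperature.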
# [4] = Caspase-3/7 induction in CHO-K1 cells by small molecules, qHTS cell viability counter screen (AID 1346979); further: nearly all actives have a fitted effect of over 35% in size; further: potency means the concentration at half of the fitted maximal effect
# How it was run: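 Wild-type CHO-K1 cells were seeded at 1,500 per well, rested 5hr at 37 C, then exposed to compounds in DMSO. After 16hr, CellTiter-Fluor reagent was added and fluorescence read 1hr later as the viability measure.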
# [5] = target: Nuclear receptor subfamily 1 group I member 2 (Homo sapiens) (UniProt O75469); experiment: Human pregnane X receptor (PXR) small molecule agonists, qHTS assay (AID 1346982); further: nearly all actives have a fitted effect of over 35% in size; further: potency means the concentration at half of the fitted maximal effect
# How it was run: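 HepG2 PXR-Luc reporter line, 5% charcoal-stripped FBS; 5 hr pre-incubation, compound (DMSO) 24 hr at 37 C/5% CO2; ONE-Glo 30 min RT; luminescence read-out.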
# [6] = target: Cytochrome P450 2D6 (Homo sapiens) (UniProt P10635); experiment: Cytochrome P450 Family 2 Subfamily D Member 6 (CYP2D6) small molecule antagonists: luciferase reporter qHTS assay (AID 1671196); further: nearly all actives have a fitted effect of over 50% in size; further: potency means the concentration at half of the fitted maximal effect
# How it was run: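 Luminogenic proluciferin substrate, CYP2D6 enzyme; 10 min RT preincubation with compound, NADPH regeneration system added, 1 h RT. Stop/detection reagent, 20 min RT, luminescence read (RLU). Signal proportional to CYP activity.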
# [7] = target: Cytochrome P450 2C19 (Homo sapiens) (UniProt P33261); experiment: Cytochrome P450 Family 2 Subfamily C Member 19 (CYP2C19) small molecule antagonists: luciferase reporter qHTS assay (AID 1671197); further: nearly all actives have a fitted effect of over 65% in size; further: potency means the concentration at half of the fitted maximal effect
# How it was run: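 Luminescent readout of CYP2C19 activity: luciferin product detected 20 min after adding detection reagent. Before that, compound and enzyme-substrate mix preincubated 10 min at room temperature; NADPH-regenerating system started a 1 h, 37C reaction. Ketoconazole as positive control.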
# [8] = target: Cytochrome P450 2C9 (Homo sapiens) (UniProt P11712); experiment: Cytochrome P450 Family 2 Subfamily C Member 9 (CYP2C9) small molecule antagonists: luciferase reporter qHTS assay (AID 1671198); further: nearly all actives have a fitted effect of over 50% in size; further: potency means the concentration at half of the fitted maximal effect
# How it was run: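 CYP2C9 activity was measured with a P450-Glo proluciferin substrate. Enzyme–substrate mix was held with compound for 10 min at room temperature, then NADPH regeneration solution was added for 1 h at 37C. Luciferin product was read as luminescence.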
# [9] = target: Cytochrome P450 1A2 (Homo sapiens) (UniProt P05177); experiment: Cytochrome P450 Family 1 Subfamily A Member 2 (CYP1A2) small molecule antagonists: luciferase reporter qHTS assay (AID 1671199); further: nearly all actives have a fitted effect of over 50% in size; further: potency means the concentration at half of the fitted maximal effect
# How it was run: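 Luminescence readout (relative luminescence units) after luciferin detection reagent, 20 min RT. Preceded by 1 h room-temperature CYP1A2 reaction with NADPH regeneration solution following 10 min compound preincubation with enzyme and proluciferin substrate. Furafylline positive control.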
# [10] = target: Voltage-gated inwardly rectifying potassium channel KCNH2 (Homo sapiens) (UniProt Q12809); experiment: Human Ether-a-go-go-Related Gene (hERG) channel small molecule antagonists: fluorescence cell-based qHTS assay (AID 1671200); further: nearly all actives have a fitted effect of over 50% in size; further: potency means the concentration at half of the fitted maximal effect
# How it was run: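 U2OS cells expressing the channel were plated at 1000 cells/well, incubated overnight at 37 C, then loaded with FluxOR II thallium-sensitive dye for 1 h at room temperature in the dark, with a further 10 min at room temperature before stimulation.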
# [11] = target: Cytochrome P450 3A4 (Homo sapiens) (UniProt P08684); experiment: Cytochrome P450 Family 3 Subfamily A Member 4 (CYP3A4) small molecule antagonists: luciferase reporter qHTS assay (AID 1671201); further: nearly all actives have a fitted effect of over 50% in size; further: potency means the concentration at half of the fitted maximal effect
# How it was run: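 P450-Glo CYP3A4 system with proluciferin substrate; compounds preincubated 10 min RT with enzyme-substrate mix, then NADPH regeneration added for 1 h RT. Detection reagent 20 min, luminescence read as relative luminescence units.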
# [12] = Caspase-3/7 induction in CHO-K1 cells by small molecules, qHTS assay (AID 1346980); further: nearly all actives have a fitted effect of over 15% in size
# How it was run: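 Wild-type cells were seeded at 1,500 per well and settled 5 hr at 37 C, 5% CO2, then exposed to DMSO-dissolved compounds for 17 hr. Caspase-Glo 3/7 reagent was added, and luminescence was read after 30min at room temperature.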
# [13] = Caspase-3/7 induction in HepG2 cells by small molecules, qHTS cell viability counter screen (AID 1346981); further: nearly all actives have a fitted effect of over 30% in size; further: potency means the concentration at half of the fitted maximal effect
# How it was run: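 Fluorescence read-out of live-cell protease activity (CellTiter-Fluor) after 1 hr with reagent. This was measured in the same wells as the caspase-3/7 luminescence, on HepG2 cells exposed to DMSO-dissolved compounds for 16 hr at 37 C.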
# [14] = target: Nuclear receptor subfamily 1 group I member 2 (Homo sapiens) (UniProt O75469); experiment: CYP3A4 induction through human pregnane X receptor (PXR) by small molecules, qHTS assay (AID 1346984); further: nearly all actives have a fitted effect of over 40% in size
# How it was run: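 HepG2-derived DPX-2 line carrying PXR plus a CYP3A4-promoter luciferase reporter; cells plated 5 hr, compound-exposed 24 hr at 37C. CYP3A4 activity probed with 3uM (final) Luciferin-IPA for 3hr, then luciferase read after One-Glo.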
# [15] = target: Nuclear receptor subfamily 1 group I member 2 (Rattus norvegicus) (UniProt Q9R1A7); experiment: Rat pregnane X receptor (rPXR) activation by small molecules, qHTS assay (AID 1346983); conditions: rPXR luciferase reporter cells, One-Glo luminescence, 24 h; max activation: stronger effect = higher value; further: nearly all actives have a fitted effect of over 20% in size
# How it was run: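 Cell-based rPXR luciferase reporter assay, 2,000 cells per well, rested 5hr at 37 C before compound addition in DMSO, then 24 hr at 37 C. One-Glo reagent was added and luminescence read after 30 min at room temperature.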
# [16] = target: Nuclear receptor subfamily 1 group I member 2 (Homo sapiens) (UniProt O75469); experiment: Human pregnane X receptor (PXR) activation by small molecules, qHTS assay (AID 1346985); further: nearly all actives have a fitted effect of over 40% in size
# How it was run: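 DPX-2 cells (HepG2 co-transfected with a PXR response element and a CYP3A4-promoter luciferase construct) were seeded at 2,000 per well, rested 5 hr at 37C, then exposed to DMSO-dissolved compounds for 24 hr. Activation was read as luciferase luminescence.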
# Chain of Cytochrome P450 2C19 (Homo sapiens) (P33261 whole entry, looked up): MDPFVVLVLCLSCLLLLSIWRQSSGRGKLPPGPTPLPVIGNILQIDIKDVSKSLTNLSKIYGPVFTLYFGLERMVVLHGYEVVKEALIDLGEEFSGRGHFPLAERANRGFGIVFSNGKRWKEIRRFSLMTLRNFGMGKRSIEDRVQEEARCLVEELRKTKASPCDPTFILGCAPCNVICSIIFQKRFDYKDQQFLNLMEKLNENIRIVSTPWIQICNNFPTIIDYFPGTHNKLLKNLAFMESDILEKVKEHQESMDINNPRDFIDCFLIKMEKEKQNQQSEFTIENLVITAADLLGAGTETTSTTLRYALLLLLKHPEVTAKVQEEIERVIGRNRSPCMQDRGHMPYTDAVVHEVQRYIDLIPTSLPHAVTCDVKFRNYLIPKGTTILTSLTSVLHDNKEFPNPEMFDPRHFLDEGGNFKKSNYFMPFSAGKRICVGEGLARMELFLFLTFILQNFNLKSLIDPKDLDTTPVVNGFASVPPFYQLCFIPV
# Chain of Voltage-gated inwardly rectifying potassium channel KCNH2 (Homo sapiens) (Q12809 whole entry, looked up): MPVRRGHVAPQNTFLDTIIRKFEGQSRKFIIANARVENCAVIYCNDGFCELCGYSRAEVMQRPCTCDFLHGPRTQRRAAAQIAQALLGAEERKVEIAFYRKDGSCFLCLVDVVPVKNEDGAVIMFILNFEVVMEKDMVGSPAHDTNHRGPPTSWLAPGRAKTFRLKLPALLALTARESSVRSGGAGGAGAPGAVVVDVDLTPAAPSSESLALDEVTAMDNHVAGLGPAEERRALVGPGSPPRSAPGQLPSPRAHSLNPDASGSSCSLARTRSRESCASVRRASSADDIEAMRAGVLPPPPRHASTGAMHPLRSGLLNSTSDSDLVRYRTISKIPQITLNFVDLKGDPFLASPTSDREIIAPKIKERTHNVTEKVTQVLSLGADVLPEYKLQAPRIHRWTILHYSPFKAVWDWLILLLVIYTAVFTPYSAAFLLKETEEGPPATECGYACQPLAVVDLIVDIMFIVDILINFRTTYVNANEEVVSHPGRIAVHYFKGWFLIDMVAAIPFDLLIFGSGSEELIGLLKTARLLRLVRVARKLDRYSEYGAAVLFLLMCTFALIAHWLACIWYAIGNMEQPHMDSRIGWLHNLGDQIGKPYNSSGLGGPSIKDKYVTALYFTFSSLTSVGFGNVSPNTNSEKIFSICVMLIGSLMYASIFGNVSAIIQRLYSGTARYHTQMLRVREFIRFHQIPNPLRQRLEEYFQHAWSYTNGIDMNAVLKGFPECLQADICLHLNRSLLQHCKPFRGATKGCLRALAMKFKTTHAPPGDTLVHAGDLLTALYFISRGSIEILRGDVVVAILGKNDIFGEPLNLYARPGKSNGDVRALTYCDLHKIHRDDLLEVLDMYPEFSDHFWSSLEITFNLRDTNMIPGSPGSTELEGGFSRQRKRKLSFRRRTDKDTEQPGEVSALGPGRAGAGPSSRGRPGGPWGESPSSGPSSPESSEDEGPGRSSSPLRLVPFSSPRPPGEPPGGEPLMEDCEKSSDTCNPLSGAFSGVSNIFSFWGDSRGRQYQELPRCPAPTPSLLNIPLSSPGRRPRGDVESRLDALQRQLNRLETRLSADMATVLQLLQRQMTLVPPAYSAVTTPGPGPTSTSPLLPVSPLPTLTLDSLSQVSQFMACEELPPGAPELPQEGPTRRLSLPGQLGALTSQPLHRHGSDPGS
# Chain of Cytochrome P450 2D6 (Homo sapiens) (P10635 whole entry, looked up): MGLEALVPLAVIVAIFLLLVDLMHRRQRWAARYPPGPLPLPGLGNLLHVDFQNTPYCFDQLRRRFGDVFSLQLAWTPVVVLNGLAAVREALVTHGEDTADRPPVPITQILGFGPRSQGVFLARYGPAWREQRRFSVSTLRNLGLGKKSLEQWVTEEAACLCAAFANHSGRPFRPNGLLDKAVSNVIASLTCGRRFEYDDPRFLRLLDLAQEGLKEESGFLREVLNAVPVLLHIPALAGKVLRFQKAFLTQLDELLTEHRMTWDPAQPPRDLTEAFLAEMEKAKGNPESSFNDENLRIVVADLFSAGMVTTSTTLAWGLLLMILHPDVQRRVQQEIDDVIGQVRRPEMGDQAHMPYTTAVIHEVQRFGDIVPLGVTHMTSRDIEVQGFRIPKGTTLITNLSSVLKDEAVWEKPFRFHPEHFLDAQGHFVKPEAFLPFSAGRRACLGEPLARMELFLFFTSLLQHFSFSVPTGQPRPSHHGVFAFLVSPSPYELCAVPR
# Chain of Cytochrome P450 1A2 (Homo sapiens) (P05177 whole entry, looked up): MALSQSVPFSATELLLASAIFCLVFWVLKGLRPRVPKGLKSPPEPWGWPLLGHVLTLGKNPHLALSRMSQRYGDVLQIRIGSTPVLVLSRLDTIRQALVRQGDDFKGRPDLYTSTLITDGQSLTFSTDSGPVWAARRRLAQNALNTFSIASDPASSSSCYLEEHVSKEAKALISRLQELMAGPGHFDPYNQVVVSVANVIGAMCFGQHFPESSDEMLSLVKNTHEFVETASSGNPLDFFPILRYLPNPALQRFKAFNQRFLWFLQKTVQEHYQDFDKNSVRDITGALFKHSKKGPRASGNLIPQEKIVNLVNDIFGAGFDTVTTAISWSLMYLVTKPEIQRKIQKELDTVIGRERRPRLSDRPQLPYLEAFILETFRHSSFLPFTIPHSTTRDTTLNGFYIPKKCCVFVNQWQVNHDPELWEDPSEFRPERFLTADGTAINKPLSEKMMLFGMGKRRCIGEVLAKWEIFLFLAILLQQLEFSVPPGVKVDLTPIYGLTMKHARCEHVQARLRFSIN
# Chain of Thyrotropin-releasing hormone receptor (Homo sapiens) (P34981 whole entry, looked up): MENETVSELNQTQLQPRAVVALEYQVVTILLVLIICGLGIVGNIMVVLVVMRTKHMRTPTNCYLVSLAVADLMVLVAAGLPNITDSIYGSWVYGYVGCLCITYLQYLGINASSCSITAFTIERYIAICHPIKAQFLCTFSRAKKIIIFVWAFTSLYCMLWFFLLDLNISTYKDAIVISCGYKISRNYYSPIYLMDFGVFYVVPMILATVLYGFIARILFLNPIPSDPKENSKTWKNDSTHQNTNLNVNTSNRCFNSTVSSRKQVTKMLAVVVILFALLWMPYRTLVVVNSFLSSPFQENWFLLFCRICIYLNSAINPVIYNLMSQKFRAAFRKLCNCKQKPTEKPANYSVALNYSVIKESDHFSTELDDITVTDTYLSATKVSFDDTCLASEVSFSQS
# Chain of Cytochrome P450 3A4 (Homo sapiens) (P08684 whole entry, looked up): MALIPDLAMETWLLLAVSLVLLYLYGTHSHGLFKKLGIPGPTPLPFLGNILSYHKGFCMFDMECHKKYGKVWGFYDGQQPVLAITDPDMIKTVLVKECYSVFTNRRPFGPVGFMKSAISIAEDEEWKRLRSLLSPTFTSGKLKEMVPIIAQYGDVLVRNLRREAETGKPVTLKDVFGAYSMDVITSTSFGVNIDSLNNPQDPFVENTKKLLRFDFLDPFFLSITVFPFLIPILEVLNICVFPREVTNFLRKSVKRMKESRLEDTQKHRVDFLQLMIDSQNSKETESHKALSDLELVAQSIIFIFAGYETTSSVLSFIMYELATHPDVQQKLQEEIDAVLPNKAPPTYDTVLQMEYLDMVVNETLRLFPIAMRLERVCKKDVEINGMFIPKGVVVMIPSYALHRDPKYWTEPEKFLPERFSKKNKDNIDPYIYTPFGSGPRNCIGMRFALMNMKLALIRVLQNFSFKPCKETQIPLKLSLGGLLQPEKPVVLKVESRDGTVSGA
# Chain of Cytochrome P450 2C9 (Homo sapiens) (P11712 whole entry, looked up): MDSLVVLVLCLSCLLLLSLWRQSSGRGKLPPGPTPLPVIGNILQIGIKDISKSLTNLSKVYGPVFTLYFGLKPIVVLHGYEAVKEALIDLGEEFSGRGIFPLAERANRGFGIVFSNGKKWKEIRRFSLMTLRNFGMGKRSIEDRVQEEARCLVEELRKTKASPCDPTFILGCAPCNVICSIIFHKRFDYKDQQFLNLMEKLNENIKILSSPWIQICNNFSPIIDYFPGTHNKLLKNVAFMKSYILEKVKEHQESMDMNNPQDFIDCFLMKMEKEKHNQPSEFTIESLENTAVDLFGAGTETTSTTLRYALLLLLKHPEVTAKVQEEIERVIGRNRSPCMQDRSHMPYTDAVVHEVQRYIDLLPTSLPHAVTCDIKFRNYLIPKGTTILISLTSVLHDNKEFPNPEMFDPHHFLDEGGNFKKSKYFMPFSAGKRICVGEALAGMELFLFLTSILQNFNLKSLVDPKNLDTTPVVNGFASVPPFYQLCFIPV
# Chain of Nuclear receptor subfamily 1 group I member 2 (Homo sapiens) (O75469 whole entry, looked up): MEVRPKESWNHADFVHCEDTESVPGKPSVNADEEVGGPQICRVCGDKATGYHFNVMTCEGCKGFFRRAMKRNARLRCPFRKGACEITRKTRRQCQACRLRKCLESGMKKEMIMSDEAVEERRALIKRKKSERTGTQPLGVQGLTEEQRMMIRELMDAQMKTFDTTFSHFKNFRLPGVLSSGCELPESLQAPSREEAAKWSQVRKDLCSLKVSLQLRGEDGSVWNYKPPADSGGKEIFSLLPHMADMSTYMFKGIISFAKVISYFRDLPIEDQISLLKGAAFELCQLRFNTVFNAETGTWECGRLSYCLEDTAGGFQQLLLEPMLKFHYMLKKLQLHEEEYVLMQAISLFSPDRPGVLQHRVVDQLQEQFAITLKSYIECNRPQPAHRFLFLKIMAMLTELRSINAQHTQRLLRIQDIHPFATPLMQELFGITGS
# Chain of Nuclear receptor subfamily 1 group I member 2 (Rattus norvegicus) (Q9R1A7 whole entry, looked up): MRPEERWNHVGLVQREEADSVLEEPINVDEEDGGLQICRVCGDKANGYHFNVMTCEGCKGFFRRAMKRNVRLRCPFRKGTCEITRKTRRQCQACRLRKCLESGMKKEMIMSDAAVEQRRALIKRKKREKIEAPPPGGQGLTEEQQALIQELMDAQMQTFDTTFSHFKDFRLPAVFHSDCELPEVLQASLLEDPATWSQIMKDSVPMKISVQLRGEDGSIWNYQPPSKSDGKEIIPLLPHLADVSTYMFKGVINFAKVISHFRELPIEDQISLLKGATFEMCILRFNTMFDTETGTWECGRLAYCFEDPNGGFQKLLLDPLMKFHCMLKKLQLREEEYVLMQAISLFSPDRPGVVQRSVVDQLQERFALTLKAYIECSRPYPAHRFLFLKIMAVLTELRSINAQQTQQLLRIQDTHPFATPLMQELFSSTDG
SMILES,Potency [1],Potency [2],Potency [3],Potency [4],Potency [5],Potency [6],Potency [7],Potency [8],Potency [9],Potency [10],Potency [11],outcome [12],Potency [13],Potency [14],max activation [15] [%],Potency [16]
CC(C)(CCl)c1ccccc1,inactive,inactive,inactive,inactive,inactive,inactive,inactive,inactive,inactive,inactive,inactive,–,–,–,–,–
CC(C)(O)c1ccccc1CC[C@@H](SCC1(CC(=O)O)CC1)c1cccc(/C=C/c2ccc3ccc(Cl)cc3n2)c1,inactive,inactive,inactive,–,inactive,inactive,inactive,inactive,inactive,inactive,inactive,inactive,inactive,inactive,–,–
COc1ccccc1N=Nc1c(S(=O)(=O)O)cc2cc(S(=O)(=O)O)cc(NC(C)=O)c2c1O,inactive,22.9 µM (active),inactive,–,inactive,33.5 µM (active),29.8 µM (active),33.5 µM (active),33.5 µM (active),inactive,33.5 µM (active),inactive,25.7 µM (active),–,–,–
CC[C@H](NC(=O)c1cc(F)ccc1NS(=O)(=O)c1cccc2cccnc12)c1ccccc1,inactive,inactive,inactive,46 µM (active),0.46 µM (active),–,–,9.49 µM (active),inactive,inactive,1.5 µM (active),–,–,–,–,–
C[Si]1(C)O[Si](C)(C)O[Si](C)(C)O1,inactive,inactive,inactive,inactive,inactive,inactive,inactive,inactive,inactive,inactive,inactive,–,inactive,–,–,–
O=C(CCCN1CCN(c2ccc(F)cc2)CC1)NC1c2ccccc2CSc2ccccc21 (stereo not given),inactive,21.1 µM (active),inactive,inactive,inactive,9.77 µM (active),4.36 µM (active),6.92 µM (active),inactive,1.9 µM (active),–,–,inactive,–,–,–
CCOC(=O)OCC,inactive,inactive,inactive,–,inactive,23.3 µM (active),inactive,inactive,41.5 µM (active),inactive,–,inactive,inactive,–,–,–
CC#N,inactive,inactive,inactive,–,inactive,inactive,inactive,inactive,inactive,inactive,inactive,inactive,inactive,–,–,–
C[N+]1(C)CCC(=C(c2ccccc2)c2ccccc2)CC1,inactive,inactive,inactive,–,inactive,12.3 µM (active),inactive,inactive,inactive,8.49 µM (active),inactive,inactive,inactive,inactive,-1.49,inactive
C[Si](NC1CCCCC1)(NC1CCCCC1)NC1CCCCC1,inactive,inactive,inactive,inactive,inactive,–,inactive,–,–,inactive,inactive,–,inactive,–,–,–
CCOC(=O)[C@@H](C)Oc1ccc(Oc2nc3ccc(Cl)cc3o2)cc1,inactive,inactive,inactive,inactive,61.1 µM (active),31.7 µM (active),79.6 µM (active),35.6 µM (active),–,19.5 µM (active),inactive,–,inactive,–,–,–
COc1cc2[nH]c(=O)[nH]c(=O)c2cc1OC,inactive,inactive,inactive,–,inactive,inactive,inactive,inactive,–,inactive,inactive,inactive,inactive,inactive,-3.43,inactive
